For experiment [1], the system named is Human papillomavirus type 1a protein E7 (residues 44-93). Description: HPV1a E7 fragment binders on microarrays, primary screen, biochemical, small-molecule microarray, residues 44-93, 635 nm fluorescence (AID 1108).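 Further: E7 fragment applied at 1 µg/mL in TBST for 1 h at 4 C; score combines spot fluorescence with its signal to noise ratio.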 The settings on record: small-molecule microarray binding, fluorescence 635 nm; higher = more signal.
The nature of experiment [2]: modulators of HCV replicon luciferase signal, primary screen, HCV replication inhibitor project, Huh7 cells, luciferase reporter (AID 1109).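 Further: huh7 hepatoma cells harbouring a luciferase neomycin HCV replicon reporter; luciferase luminescence as measure of HCV replicon replication; test concentration not given here.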 Particulars: 48 h, higher = more signal. On the technique in general: In antiviral work, replicon cells carry a viral genome segment that copies itself.
Experiment [3] has as its target Left-right determination factor 2 (Homo sapiens) (UniProt O00292). Nature of the experiment: LEFTY2 binders on small-molecule microarrays, primary screen, biochemical, small-molecule microarray, 635 nm fluorescence scan (AID 1110). Particulars: LEFTY2 binding, higher = more signal.
The target in experiment [4] is Calmodulin-1 (Homo sapiens) (UniProt P0DP23). Description: CALM1 binders on microarrays, EGTA buffer, profiling panel, biochemical, small-molecule microarray, Cy5-labelled CALM1 (AID 1111).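 Further: labelled calmodulin applied in Tris saline Tween buffer holding calcium plus EGTA and DTT.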 Particulars: Cy5-CALM1 binding fluorescence, higher = more signal.
For experiment [5] the target is unchanged. Description: calcium-bound CALM1 binders on microarrays, profiling panel, artefact control for SMM control-protein annotation, biochemical, small-molecule microarray, Cy5-labelled CALM1, plus calcium (AID 1112).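 Further: score merges spot fluorescence with signal to noise from triplicate slides.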 The settings on record: Cy5-CALM1 binding fluorescence, higher = more signal.
A short description of experiment [6]: small-molecule microarray binders of probe aWnt5a, primary screen, biochemical, biotinylated probe, 635/667 nm fluorescence (AID 1113).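 Further: score merges 667 nm fluorescence intensity with signal-to-noise per printed feature.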 Particulars: higher = more signal.
A short description of experiment [7]: small-molecule microarray binders of probe aShh, primary screen, biochemical, biotinylated probe, 635/667 nm fluorescence (AID 1114).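 Further: probe is biotin-labelled aShh protein from a stem cell growth factor screen; measures binding of labelled protein to compounds printed on the slide; score merges feature fluorescence at 667 nm with signal-to-noise.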 The settings on record: higher = more signal.
Experiment [8] can be described thus: small-molecule microarray binders of probe aNog, primary screen, biochemical, biotinylated probe, 635/667 nm fluorescence (AID 1115).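 Further: probe is biotinylated aNog protein used at 0.15 µg/mL for 1 h at 4 C; z-score combines 667 nm fluorescence of each spot with its signal to noise.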 Particulars: higher = more signal.
The target in experiment [9] is Torsin-1A-interacting protein 1 (Homo sapiens) (UniProt Q5JTV8). Description: LAP1 binders from COS7 cell lysate, primary screen, small-molecule microarray, 635/667 nm fluorescence (AID 1116). Particulars: COS7-hLAP1 lysate binding, 635 nm fluorescence, higher = more signal.
Torsin-1A-interacting protein 1 (Homo sapiens), sequence (Q5JTV8 whole entry, looked up): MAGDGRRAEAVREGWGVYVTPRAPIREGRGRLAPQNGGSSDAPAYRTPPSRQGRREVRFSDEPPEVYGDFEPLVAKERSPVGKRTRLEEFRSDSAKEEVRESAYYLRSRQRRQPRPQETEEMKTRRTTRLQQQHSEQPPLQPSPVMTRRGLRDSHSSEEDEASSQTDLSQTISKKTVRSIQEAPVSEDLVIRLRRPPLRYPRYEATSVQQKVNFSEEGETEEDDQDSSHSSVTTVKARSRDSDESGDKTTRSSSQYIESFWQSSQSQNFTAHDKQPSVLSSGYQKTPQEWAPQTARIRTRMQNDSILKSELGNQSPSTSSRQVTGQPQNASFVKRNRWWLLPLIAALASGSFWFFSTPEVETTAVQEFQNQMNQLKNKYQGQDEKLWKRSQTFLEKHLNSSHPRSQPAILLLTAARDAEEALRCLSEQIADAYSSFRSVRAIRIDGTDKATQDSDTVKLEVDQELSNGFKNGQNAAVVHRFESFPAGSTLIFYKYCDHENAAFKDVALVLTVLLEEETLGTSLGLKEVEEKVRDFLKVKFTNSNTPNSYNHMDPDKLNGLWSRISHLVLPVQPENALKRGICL
The target in experiment [10] is Alpha-bungarotoxin (Bungarus multicinctus) (UniProt P60615). Description: alpha-bungarotoxin binders on microarray, profiling panel, artefact control for SMM control protein annotation, biochemical, small-molecule microarray, Alexa647 label, 635/667 nm fluorescence (AID 1117). The settings on record: alpha-BTX-A647 binding fluorescence, higher = more signal.
Alpha-bungarotoxin (Bungarus multicinctus), sequence (P60615 whole entry, looked up): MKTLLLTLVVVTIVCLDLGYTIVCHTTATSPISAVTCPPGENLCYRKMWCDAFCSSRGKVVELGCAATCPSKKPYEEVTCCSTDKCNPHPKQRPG
The target of a further experiment is Albumin (Bos taurus) (UniProt P02769). Description: bovine serum albumin binders on microarray, profiling panel, artefact control for SMM control protein annotation, biochemical, small-molecule microarray, Alexa647 label, 635/667 nm fluorescence (AID 1118).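 Further: score merges 667 nm emission intensity and signal-to-noise per printed compound spot.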 Particulars: BSA-A647 binding, fluorescence 635 nm, higher = more signal.
Albumin (Bos taurus), sequence (P02769 whole entry, looked up): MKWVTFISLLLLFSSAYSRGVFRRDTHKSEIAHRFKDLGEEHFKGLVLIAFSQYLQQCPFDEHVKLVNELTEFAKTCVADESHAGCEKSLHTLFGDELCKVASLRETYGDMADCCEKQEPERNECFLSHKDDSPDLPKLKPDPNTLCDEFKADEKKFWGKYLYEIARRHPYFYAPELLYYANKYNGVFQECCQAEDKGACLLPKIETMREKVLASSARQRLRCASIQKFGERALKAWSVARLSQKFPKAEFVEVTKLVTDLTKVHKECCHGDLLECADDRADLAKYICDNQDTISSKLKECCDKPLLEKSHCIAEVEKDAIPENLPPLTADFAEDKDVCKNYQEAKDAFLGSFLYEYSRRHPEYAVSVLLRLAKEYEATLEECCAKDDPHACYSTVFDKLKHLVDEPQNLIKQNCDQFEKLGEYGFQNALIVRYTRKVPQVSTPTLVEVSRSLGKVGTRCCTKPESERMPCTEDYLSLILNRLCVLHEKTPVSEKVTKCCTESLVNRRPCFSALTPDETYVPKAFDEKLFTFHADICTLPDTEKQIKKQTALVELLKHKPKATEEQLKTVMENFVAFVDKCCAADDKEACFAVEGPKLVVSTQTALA
Experiment [11] can be described thus: small-molecule microarray binders of probe aXIP, primary screen, biochemical, NeuroSMM set, 635/667 nm fluorescence (AID 1119).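 Further: probe is the protein aXip251-270 applied at 1 µg/mL to compound-printed slides; binding of probe to printed compounds measured as 667 nm fluorescence plus signal to noise.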 Particulars: higher = more signal, called active from +8 up or from −8 down.
Experiment [12] in a line: small-molecule binders of probe aNOTCH3, primary screen, biochemical, small-molecule microarray, 635/667 nm fluorescence (AID 1120).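 Further: probe is a biotin-tagged antibody raised against NOTCH3 rather than NOTCH3 protein; score merges spot fluorescence near 667 nm with spot signal to noise.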 The settings on record: higher = more signal.
The nature of experiment [13]: small-molecule binders of probe aNOTCH2, primary screen, biochemical, small-molecule microarray, 635/667 nm fluorescence (AID 1121).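 Further: score merges feature fluorescence read at 667 nm with its signal to noise.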 Particulars: higher = more signal.
Experiment [14] concerns the target Carbonic anhydrase 2 (Homo sapiens) (UniProt P00918). Description: CAII small-molecule binders, profiling panel, biochemical, small-molecule microarray, Alexa647-labelled CAII (AID 1122). The settings on record: CAII-A647 binding fluorescence, higher = more signal.
Experiment [15] in a line: COS7 lysate on small-molecule microarray, probe aHis, 635 nm (AID 1123).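 Further: z-score combines 667nm fluorescence intensity with signal-to-noise per printed compound spot.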 The settings on record: COS7 cell lysate, fluorescence, higher = more signal.
Experiment [16] can be described thus: compound binding in COS7 lysate, probe aLAP1, primary screen, cell lysate, small-molecule microarray (AID 1124).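 Further: lysate comes from COS7 cells expressing LAP1 and is applied at 0.3 µg/mL; score merges spot fluorescence near 667 nm with signal-to-noise over triplicate slides.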 Particulars: probe aLAP1, fluorescence, higher = more signal.
A further experiment has as its system Sam68 (KHDRBS1). Description: Sam68 small-molecule binders, primary screen, biochemical, small-molecule microarray, 635 nm fluorescence (AID 1125).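 Further: score merges 667 nm channel intensity with signal to noise over triplicate slides.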 The settings on record: small-molecule microarray binding, higher = more signal.
In experiment [17] the test system is Chordin-like protein 2 (CHRDL2). Nature of the experiment: CHRDL2 small-molecule binders, primary screen, biochemical, small-molecule microarray, 635 nm fluorescence (AID 1126).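 Further: printed compound slides probed with Chrdl2 protein at 4 µg/mL for 1 h at 4 C; score merges 667 nm emission intensity with signal to noise over three replicate slides.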 Particulars: small-molecule microarray binding, fluorescence 635 nm; higher = more signal.
Experiment [18] deals with Concanavalin-A (Canavalia ensiformis) (UniProt P02866). Description: ConA small-molecule binders, primary screen, artefact control for SMM control protein annotation, biochemical, small-molecule microarray, Alexa647 label, 635 nm (AID 1127).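 Further: z combines 667 nm emission intensity with signal-to-noise across three replicate slides.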 The settings on record: ConA-A647 binding fluorescence, higher = more signal.
Concanavalin-A (Canavalia ensiformis), sequence (P02866 whole entry, looked up): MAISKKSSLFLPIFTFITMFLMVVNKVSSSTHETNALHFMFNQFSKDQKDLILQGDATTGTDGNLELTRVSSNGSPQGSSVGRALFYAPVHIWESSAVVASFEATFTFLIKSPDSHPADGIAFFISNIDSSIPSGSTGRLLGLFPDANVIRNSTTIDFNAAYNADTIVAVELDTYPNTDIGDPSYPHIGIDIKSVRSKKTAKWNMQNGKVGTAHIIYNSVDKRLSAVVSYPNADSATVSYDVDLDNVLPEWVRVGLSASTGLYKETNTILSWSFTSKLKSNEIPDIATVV

Calls of active or inactive are those of the source.

Left-right determination factor 2 (Homo sapiens), sequence (O00292 whole entry, looked up): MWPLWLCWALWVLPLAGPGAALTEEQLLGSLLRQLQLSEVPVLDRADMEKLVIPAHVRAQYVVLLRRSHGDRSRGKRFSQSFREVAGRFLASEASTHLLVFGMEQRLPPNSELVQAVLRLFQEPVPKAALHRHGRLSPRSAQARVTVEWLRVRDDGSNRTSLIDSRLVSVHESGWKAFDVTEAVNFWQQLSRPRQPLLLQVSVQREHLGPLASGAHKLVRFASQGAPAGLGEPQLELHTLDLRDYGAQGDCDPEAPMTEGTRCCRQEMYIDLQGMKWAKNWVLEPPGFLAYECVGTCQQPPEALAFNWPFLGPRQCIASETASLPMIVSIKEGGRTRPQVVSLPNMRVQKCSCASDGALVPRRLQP

For the compound `COCCOC(=O)N1C(=O)[C@@]2(c3cc(C#CCCO)ccc31)[C@H](c1ccc(OCCO)cc1)N1[C@H](c3ccccc3)[C@H](c3ccccc3)OC(=O)[C@H]1[C@@H]2C(=O)N1CCc2cc(OC)c(OC)cc2C1`, the composite z-score in experiment [1] was 1.39; in [3], 0.503; in experiment [4] it was 0.759; in [5], 0.215; in experiment [6], -0.124; in experiment [7] it was -0.0904. Further, the composite z-score in experiment [8] is 0.0531; in experiment [9], -0.0856; in experiment [10], 0.642; in the experiment with Albumin (Bos taurus), -0.627; in [12], 0.0893; in experiment [13], -0.0731. Moreover, the composite z-score in experiment [14] was determined as 0.239; in [15] it was 1.06; in experiment [16] it was 1.48; in the experiment on Sam68 (KHDRBS1), 1.31; in [17] it was 0.559; in [18], 1.08. Also, the z-score in experiment [2] was -1.12. For the same compound, in experiment [11], the composite Z-score is 0.443 (inactive).
As to `C=CCNC(=O)[C@H]1[C@@H]2C(=O)O[C@@H](c3ccccc3)[C@@H](c3ccccc3)N2[C@@H](c2ccc(O)cc2)[C@]12C(=O)N(C(=O)OCCOC)c1ccc(C#CC3(O)CCCCCC3)cc12`, the composite z-score in experiment [1] was 0.739; in [3], -0.326; in [4], 0.487; in experiment [5], 0.205; in experiment [6], -0.0445; in [7], 0.0469. Besides, the composite z-score was 0.268 in experiment [8]; 1.16 in [9]; 1.2 in experiment [10]; 0.624 with Albumin (Bos taurus); 0.207 in [12]; -0.0519 in experiment [13]. For the same compound, the composite z-score was 0.39 in [14]; 1.08 in experiment [15]; -0.0714 in experiment [16]; 1.23 in the experiment on Sam68 (KHDRBS1); -0.233 in [17]; 0.915 in experiment [18]. For the same compound, the z-score in experiment [2] is -0.302. Further, the composite Z-score in experiment [11] is 0.282 (inactive).
Turning to `CC(C)(C)N1CC=CC23O[C@@H]4C=CCCOC(=O)C4[C@H]2C(=O)N(CCCO)[C@@H]3C1=O` (stereo not given in full), the composite z-score in experiment [1] was -0.371; in experiment [3], -0.611; in experiment [4], -0.801; in experiment [5] it was -0.97; in experiment [6], -0.172; in [7] it was -0.0769. Besides, the composite z-score in experiment [8] is -0.118; in [9], 0.0642; in experiment [10], -1.39; with Albumin (Bos taurus), -2.01; in [12] it was -0.222; in experiment [13], -0.177. Further, the composite z-score in experiment [14] is 0.405; in [15] it was -0.552; in experiment [16], -0.0817; with Sam68 (KHDRBS1), -1.76; in [17] it was -0.487; in experiment [18], -3.17. In experiment [2], the z-score was -1.17. The composite Z-score in experiment [11] was 0.494 (inactive).
Consider `COCCCNC(=O)[C@@]1(Cc2ccccc2N=[N+]=[N-])N=C(c2ccc(OCCCO)cc2)O[C@H]1c1ccccc1CN=[N+]=[N-]`, for which the composite z-score in experiment [1] was 1.44; in [3] it was 0.0627; in experiment [4] it was 0.941; in experiment [5], 0.0507; in [6], 0.0676; in experiment [7], 0.551. Moreover, the composite z-score in [8] was found to be 1.47; in experiment [9] it was 1.54; in [10], 1.71; in the experiment with Albumin (Bos taurus) it was 0.771; in experiment [12] it was 0.315; in experiment [13], 0.034. The composite z-score was 0.697 in [14]; 2.69 in experiment [15]; 0.565 in experiment [16]; 1.29 in the experiment on Sam68 (KHDRBS1); -0.508 in experiment [17]; 1.01 in experiment [18]. Besides, the z-score in experiment [2] is -2.86. In experiment [11], the composite Z-score was 0.103 (inactive).
As to `COC(=O)[C@@]1(Cc2ccc(F)cc2)[C@H]2c3cc(C(=O)N(C)C)n(Cc4ccc(C)c(F)c4F)c3C[C@H]2CN1C(=O)c1ccccc1`, the composite z-score in [1] was 1.33; in experiment [3], -0.0601; in [4] it was 1.61; in experiment [5], 0.962; in experiment [6], 0.0037; in [7] it was 0.141. The composite z-score in [8] was -0.0053; in experiment [9] it was 0.692; in [10], 0.298; with Albumin (Bos taurus), 0.751; in experiment [12], 0.243; in experiment [13] it was 0.0742. The composite z-score is 0.713 in [14]; 3.15 in experiment [15]; -0.0137 in [16]; 1.07 in the experiment with Sam68 (KHDRBS1); -0.991 in experiment [17]; 0.879 in experiment [18]. In addition, the z-score in [2] was -1.34. Moreover, the composite Z-score in [11] is 0.818 (inactive).
Take `COCCOC(=O)N1C(=O)[C@@]2(c3cc(C#Cc4ccc(OC)cc4)ccc31)[C@H](C(=O)N1CCc3cc(OC)c(OC)cc3C1)[C@H]1C(=O)O[C@H](c3ccccc3)[C@H](c3ccccc3)N1[C@@H]2c1ccc(O)cc1`: the composite z-score in experiment [1] is 1.13; in experiment [3], 0.582; in experiment [4], 0.111; in experiment [5], -0.575; in [6], 0.0088; in [7] it was 0.191. For the same compound, the composite z-score in experiment [8] is -0.407; in experiment [9], 0.575; in experiment [10], 1.78; with Albumin (Bos taurus), -0.237; in experiment [12], 0.436; in [13], 0.357. The composite z-score in [14] was 0.282; in experiment [15] it was 0.853; in experiment [16] it was 0.844; in the experiment with Sam68 (KHDRBS1) it was 1.28; in experiment [17], 0.805; in experiment [18], 1.16. For the same compound, the z-score in experiment [2] was -0.246. In experiment [11], the composite Z-score is -0.0164 (inactive).

The values above are taken from PubChem BioAssay.
